# TGFb SMAD3 inh: blocks TGF-b signaling | 410,000 tested, 1.2% active | Potency, µM (highest dose often 46.1 µM), hits mostly inhibitors | HepG2 CAGA-GFP TGF-b/SMAD3 reporter, GFP fluorescence, 18 h; TGF-beta stimulated, 500 pg/mL final; further: nearly all actives have a fitted effect of over 65% in size
#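 Using HEPG2 CAGA-GFP reporter cells at 1000 cells/well, we pinned test compounds, stimulated with recombinant TGF-beta (500 pg/mL final) and measured total well GFP after 18 h.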
# ATXN2 expr inh: ATXN2 expression inhibition. HEK-293 ATXN2-luciferase reporter, luminescence, 24 h. 360,000 tested, 0.72% active. Potency, µM (doses to about 57 µM), most hits filed as inhibitors; further: nearly all actives have a fitted effect of over 55% in size
#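 ATXN2-luciferase reporter cells (luciferase flanked by upstream and downstream ATXN2 gene portions) were treated 24 h at 37 °C with compounds at up to 57 uM. SteadyGlo luminescence gave expression; GF-AFC fluorescence gave viability.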
# IL-1B inflam inh: inhibitors of inflammasome signaling (IL-1 beta secretion); THP-1 LPS/ATP IL-1B secretion, AlphaLISA, 16 h; stronger effect = lower value; activity change, % at 57.5 µM; 360,000 tested, 4.7% active; AID 743279; in the data active means activity change below about -50%; inconclusive means mostly about -30% to -49%
#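 THP-1 cells pretreated 1 hr with compounds (up to 57.5 uM final), then stimulated with LPS (250 ng/mL final) plus ATP (1.25 mM final); secreted IL-1B measured by AlphaLISA after 16 hr, decreased signal indicating inhibition.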
# HepG2 viability: counter-screen for TGF-b inhibitors: cytotoxicity in HepG2 cells; HepG2 CAGA-GFP viability, ATP luminescence, 18 h; Potency, µM (doses to about 46.1 µM), usual class: cytotoxic; 410,000 tested, 0.76% active; AID 588856
#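 CellTiter-Glo luminescence gave cytotoxicity after 18 hours at 37 degrees C. The cells were HepG2 CAGA-GFP in 1% FBS DMEM, stimulated with 500 pg/mL TGF-beta after compound addition. %Activity was normalised to no-cell wells (complete cell-killing) and DMSO (no toxicity), and curves were fitted and classified.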
# S2 tox: viability counter-screen for ATXN expression inhibitors. AID 651635. Potency, µM (titrated, usually from 56.7 µM), most hits filed as cytotoxic. S2 cells (HEK-293 line with an ATXN2-luciferase reporter) viability, CellTiter-Fluor protease fluorescence, 24 h. 400,000 tested, 0.49% active; further: nearly all actives have a fitted effect of over 40% in size
# Numbers stand for hits; - = inactive; ? = inconclusive; . = not tested or not shown; [ ] = another dose, or the depositor's remark. An excerpt weighted towards active compounds, which were near 5.7% of everything screened. Unless noted, the call rests on the fitted dose curve; in most records, active means well fitted curve in the direction sought with a large enough effect; inconclusive means small, poorly fitted or top-dose-only effect, or another doubt; inactive means no such curve, though single readings can be large; an effect the other way counts as inactive or inconclusive.
SMILES,TGFb SMAD3 inh,ATXN2 expr inh,IL-1B inflam inh,HepG2 viability,S2 tox
O=C(NC(Nc1ncc(S(=O)(=O)c2ccc([N+](=O)[O-])cc2)s1)(C(F)(F)F)C(F)(F)F)c1ccc(Cl)cc1,?,14µM,-76,-,?
COc1cc(Cl)c(C)cc1NC(=O)CCCN1C(=O)C(c2ccccc2)Oc2cccnc21 (stereo unspecified),-,-,.,-,?
COc1cccc(NS(=O)(=O)c2ccc3c(c2)N(C)C(=O)CC(=O)N3C)c1,-,-,.,-,-
COc1ccccc1Cn1c(=O)c2ccccc2n2c(SCc3csc(C)n3)nnc12,-,-,-54.6,-,?
Cn1c(/C(C#N)=C/C2CC=CCC2)nc2ccccc21 (stereo unspecified),-,-,-96.2,-,-
COc1ccc(C(=O)/C=C/c2ccc(F)cc2)c(OC(=O)c2ccc([N+](=O)[O-])cc2)c1,?,-,-94,-,-
CSc1ccc(-c2ccc(C(=O)NCC3CCCO3)c(N3CCC(O)CC3)n2)cc1 (stereo unspecified),.,.,.,.,-
COc1cc2c(NC3CCN(C(C)C)CC3)nc(N3CCCN(C)CC3)nc2cc1OCCOCCN1CCCC1,?,.,.,-,.
Clc1ccc(CN2C3=NCCCN3c3ccccc32)c(Cl)c1,-,-,-73,-,-
Cc1nc(Nc2ccc(S(N)(=O)=O)cc2)sc1C(=O)Nc1ccccc1,-,-,?,-,-
CCc1ccc(NS(=O)(=O)c2ccc3[nH]cc(C(=O)NCCCOC(C)C)c(=O)c3c2)cc1,-,-,.,-,-
COc1ccc(CCNC(=O)CCCCn2c(=O)c3ccccc3n(Cc3cccc(C)c3)c2=O)cc1OC,-,-,.,-,?
CCOC(=O)c1oc2ccc(OC)cc2c1NC(=O)CN1CCN(C)CC1,-,-,-,-,-
OC(COc1ccccc1)CN1CCC(Cc2ccccc2)CC1 (stereo unspecified),-,-,-72,-,-
CN(C(=S)Nc1ccc(Oc2ccccc2)cc1)C1CCCCC1,?,-,-100,-,-
COc1cc(OC)cc(C(=O)Nc2cc(-c3nc4cccnc4s3)ccc2C)c1,-,-,.,-,-
CCC1CN(C(=O)N2CCC(C(=O)NCc3cccc(F)c3)CC2)c2cc(C)ccc2O1 (stereo unspecified),?,.,.,-,.
c1ccc(-c2csc(Nc3cccnc3)n2)cc1,-,-,?,-,-
O=C1C[C@H]2C=CCc3cccc(c32)CN1Cc1cccc(F)c1,-,.,.,-,.
COc1cc(C(Nc2ccccn2)c2ccc3ccc(C)nc3c2O)cc(OC)c1O (stereo unspecified),?,?,-116,-,.
COc1cccc(/C=C/c2ccc3cccc(O)c3n2)c1OC,?,.,-,-,.
CSC(=Nc1ccccc1)N=C(SCc1ccccc1)N(C)C,5.6µM,?,-104,7.1µM,9.5µM
Cc1csc2nc(-c3cccc(NC(=O)C(C)C)c3)cn12,-,.,.,-,.
CCOc1cccc2sc(N(CCN(C)C)C(=O)/C=C/c3cccs3)nc12,?,?,-103,-,?
Cc1ccc(NC2=NCC(Cc3ccc(Br)cc3)S2)cc1 (stereo unspecified),?,?,-96,-,?
SMILES,TGFb SMAD3 inh,ATXN2 expr inh,IL-1B inflam inh,HepG2 viability,S2 tox
COc1ccc(C(C#N)=C2C=CC(=NO)C(C)=C2Cl)cc1,?,-,-82,-,?
CCOc1ccc(C(=O)c2cn(CC(=O)Nc3ccc(F)cc3)c3cc4c(cc3c2=O)OCCO4)cc1,?,-,.,-,-
O=[N+]([O-])/C(C(Cl)=C(Cl)Cl)=C(/Sc1ccccc1)N1CCCCC1,-,-,-89,-,-
CCOC(=O)c1c(NC(=O)CSc2nnnn2-c2ccccc2OCC)sc2c1CC(C)(C)NC2(C)C,?,?,-78.3,-,?
COc1cc(=O)n2c(c1C(=O)N(C)Cc1ccsc1)CCN(Cc1c(C)nc3sccn13)CC2,.,.,.,.,-
O=C(CSc1cccc2cccnc12)N1CCCC1,?,?,-116,16µM,?
CCOc1ccc(OCc2ccc(C(=O)NC(C)C)o2)cc1,-,.,-,-,-
Cc1cc[n+](CC#N)cc1,-,.,.,-,.
COc1ccc(/C=C2/SC(=S)N(NS(=O)(=O)c3ccc(C)cc3)C2=O)cc1,-,-,-56,-,-
Cc1nc(NC(C)c2ccccc2)sc1C(=O)Nc1ccccc1 (stereo unspecified),-,-,-52,-,-
Cc1nn(CC2CC2)c(=O)n1-c1ccc(Cl)cc1,-,-,-,-,-
COc1cc(-c2nnc(SCC(=O)N(Cc3ccccc3)C(C)(C)C)o2)cc(OC)c1OC,?,?,-56,-,?
Cc1cc(C)[n+](C)n1CC(O)Cn1c2ccccc2c2ccccc21 (stereo unspecified),-,-,-64,-,-
O=C(Nc1ccccc1Cl)C1CCN(c2nc3ccccc3[nH]2)CC1,-,.,.,-,.
Cc1cc(NC(=O)c2ccc(C#N)cc2)n(-c2ccccn2)n1,-,-[11.3 µM],-,-,-
COc1ccc(-n2cc(C(=O)O)c3ccccc3c2=O)cc1,-,-,-,-,-
CC1CCN(CCOc2cccc(Br)c2)CC1,-,?,-,-,-
CCOc1ccc(OCC(=O)Nc2nnc3n2CCS3)cc1,-,-,.,-,-
CS(=O)(=O)NCCNc1ncc(C(F)(F)F)cc1Cl,-,-,-,-,-
CCOC(=O)c1csc(N/N=C2\CCc3ccccc32)n1,-,-,-93,-,-
COC(=O)c1ccccc1NS(=O)(=O)c1ccc(NC(C)=O)cc1,-,-,-84,-,-
O=C1N(C2CCCC2)C[C@@H]2C[C@@H](c3cn[nH]c3-c3ccc(Cl)cc3)N3CCC[C@@]123,?,-[11.3 µM],-64,-,-
COc1cc(Cl)c(C)cc1NC(=O)CC1Oc2ccccc2NC1=O (stereo unspecified),-,.,.,-,.
Cc1cc2c(cc1CC(=O)c1sccc1S(=O)(=O)Nc1onc(C)c1Cl)OCO2,.,-,.,.,-
CC1(C)N=C(SCC(=O)Nc2ccc(Cl)cc2)C(c2ccc(Cl)cc2)=N1,-,-,-109,-,-
SMILES,TGFb SMAD3 inh,ATXN2 expr inh,IL-1B inflam inh,HepG2 viability,S2 tox
CCOC(=O)c1[nH]cnc1N=Nc1c(O)ccc2ccccc12,-,11µM,-,-,10µM
S=C(NCCCN1CCOCC1)N1CCN(c2nc(-c3ccccc3)cs2)CC1,-,?,-87.3,-,-
Cc1cccc(N2CCN(C(=O)c3sc4nc5n(c(=O)c4c3C)CCC5)CC2C)c1 (stereo unspecified),?,.,.,-,.
Cc1cc2nc(-c3ccc(SCc4ccc(C#N)cc4)nc3)[nH]c2cc1C,-,-,-,-,-
COc1ccccc1Cn1c(=O)c2ccccc2n2c(Sc3ncnc4sccc34)nnc12,-,-,-85.3,-,?
Cc1ccc(CCNC(=O)CN(c2ccc(C(C)C)cc2)S(=O)(=O)c2c(C)nn(C)c2C)cc1,-,.,.,-,.
CN(C)c1ccc(/C=C2\C=Cc3ccccc32)cc1Cl,-,.,.,-,.
